Compound: ClCC(=O)NC(C1CC1)C1CC1
Assay: log2 ratio of Biotin-Ahx-Ub-VS probe labelling (fragment/DMSO); higher = less target engagement (more negative = stronger competition), active = hit call of the paper (q ≤ 0.05, log2 ratio ≤ -1)
Settings: compound concentration: 200 uM; treatment time: 3 h
Method: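 Competitive ABPP in HEK293T cell lysate. Lysates were treated with each chloroacetamide fragment at 200 µM for 3 h, then with Biotin-Ahx-Ub-VS (0.5 µM, 1 h), NeutrAvidin-enriched and analysed by diaPASEF LC-MS/MS. Protein LFQ was median-normalised; average log2 ratio is fragment/DMSO from an unpaired t-test (n=3 treated, n=44 DMSO). Hits: q ≤ 0.05, log2 ratio ≤ -1, unique peptides ≥ 2.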

UniProt Q92905, sequence (Q92905 whole entry, looked up): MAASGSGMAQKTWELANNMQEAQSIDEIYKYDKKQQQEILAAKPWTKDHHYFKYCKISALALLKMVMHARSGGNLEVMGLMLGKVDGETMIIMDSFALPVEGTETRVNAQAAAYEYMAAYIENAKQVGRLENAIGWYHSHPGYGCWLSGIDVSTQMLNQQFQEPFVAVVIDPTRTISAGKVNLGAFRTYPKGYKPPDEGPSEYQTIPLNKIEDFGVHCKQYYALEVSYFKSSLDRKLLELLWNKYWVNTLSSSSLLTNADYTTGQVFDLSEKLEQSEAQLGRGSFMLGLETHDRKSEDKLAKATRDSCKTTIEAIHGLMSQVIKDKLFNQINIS
UniProt Q5VVQ6, sequence (Q5VVQ6 whole entry): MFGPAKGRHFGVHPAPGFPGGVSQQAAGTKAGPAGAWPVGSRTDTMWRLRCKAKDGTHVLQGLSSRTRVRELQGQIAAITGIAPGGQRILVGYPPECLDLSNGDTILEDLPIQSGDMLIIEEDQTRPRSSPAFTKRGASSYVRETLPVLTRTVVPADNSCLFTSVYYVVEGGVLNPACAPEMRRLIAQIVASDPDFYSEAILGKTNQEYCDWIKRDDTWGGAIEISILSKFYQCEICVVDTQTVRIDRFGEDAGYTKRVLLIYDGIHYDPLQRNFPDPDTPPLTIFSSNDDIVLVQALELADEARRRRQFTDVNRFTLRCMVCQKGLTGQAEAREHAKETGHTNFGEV
UniProt Q70EL1, sequence (Q70EL1 whole entry): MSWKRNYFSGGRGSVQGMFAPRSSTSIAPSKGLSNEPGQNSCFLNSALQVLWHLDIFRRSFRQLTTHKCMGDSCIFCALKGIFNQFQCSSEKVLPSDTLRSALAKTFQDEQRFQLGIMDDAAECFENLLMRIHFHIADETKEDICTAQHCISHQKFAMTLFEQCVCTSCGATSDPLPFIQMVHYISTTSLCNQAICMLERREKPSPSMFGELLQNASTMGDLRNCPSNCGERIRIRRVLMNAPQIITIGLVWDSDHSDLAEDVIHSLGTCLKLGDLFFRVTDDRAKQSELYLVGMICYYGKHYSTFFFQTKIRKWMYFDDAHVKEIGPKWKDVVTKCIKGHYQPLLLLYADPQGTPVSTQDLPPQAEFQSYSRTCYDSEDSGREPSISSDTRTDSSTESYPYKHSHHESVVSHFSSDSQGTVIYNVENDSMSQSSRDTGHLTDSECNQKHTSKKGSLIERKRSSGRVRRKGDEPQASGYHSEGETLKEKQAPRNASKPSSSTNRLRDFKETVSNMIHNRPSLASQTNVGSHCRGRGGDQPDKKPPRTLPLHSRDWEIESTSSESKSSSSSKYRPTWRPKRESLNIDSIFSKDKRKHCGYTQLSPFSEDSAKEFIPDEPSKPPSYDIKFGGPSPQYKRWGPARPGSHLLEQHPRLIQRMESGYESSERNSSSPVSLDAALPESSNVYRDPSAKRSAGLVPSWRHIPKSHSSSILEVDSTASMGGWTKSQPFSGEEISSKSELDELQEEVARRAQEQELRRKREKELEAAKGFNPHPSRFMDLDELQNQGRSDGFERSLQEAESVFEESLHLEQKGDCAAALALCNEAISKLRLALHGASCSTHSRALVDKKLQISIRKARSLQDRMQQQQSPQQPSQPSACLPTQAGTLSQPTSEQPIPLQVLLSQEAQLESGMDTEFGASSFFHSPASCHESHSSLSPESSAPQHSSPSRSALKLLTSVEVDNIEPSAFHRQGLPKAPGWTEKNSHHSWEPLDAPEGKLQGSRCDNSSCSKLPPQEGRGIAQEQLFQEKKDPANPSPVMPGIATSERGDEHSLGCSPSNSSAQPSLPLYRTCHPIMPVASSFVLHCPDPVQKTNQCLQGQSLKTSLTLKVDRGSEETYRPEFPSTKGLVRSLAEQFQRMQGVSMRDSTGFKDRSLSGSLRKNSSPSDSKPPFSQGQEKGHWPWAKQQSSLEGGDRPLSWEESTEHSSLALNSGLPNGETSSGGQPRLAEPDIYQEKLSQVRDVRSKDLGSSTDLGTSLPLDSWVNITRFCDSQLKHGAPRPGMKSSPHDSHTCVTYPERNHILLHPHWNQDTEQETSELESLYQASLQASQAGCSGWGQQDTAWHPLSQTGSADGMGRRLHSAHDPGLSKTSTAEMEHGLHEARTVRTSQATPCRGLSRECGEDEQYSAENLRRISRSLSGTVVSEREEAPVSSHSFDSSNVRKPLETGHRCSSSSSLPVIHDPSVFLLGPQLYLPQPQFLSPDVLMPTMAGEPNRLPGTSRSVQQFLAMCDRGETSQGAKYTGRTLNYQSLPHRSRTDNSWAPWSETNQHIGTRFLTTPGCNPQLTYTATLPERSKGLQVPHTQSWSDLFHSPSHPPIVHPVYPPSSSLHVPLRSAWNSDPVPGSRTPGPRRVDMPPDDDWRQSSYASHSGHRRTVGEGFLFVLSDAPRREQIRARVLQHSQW
UniProt Q96G74, sequence (Q96G74 whole entry): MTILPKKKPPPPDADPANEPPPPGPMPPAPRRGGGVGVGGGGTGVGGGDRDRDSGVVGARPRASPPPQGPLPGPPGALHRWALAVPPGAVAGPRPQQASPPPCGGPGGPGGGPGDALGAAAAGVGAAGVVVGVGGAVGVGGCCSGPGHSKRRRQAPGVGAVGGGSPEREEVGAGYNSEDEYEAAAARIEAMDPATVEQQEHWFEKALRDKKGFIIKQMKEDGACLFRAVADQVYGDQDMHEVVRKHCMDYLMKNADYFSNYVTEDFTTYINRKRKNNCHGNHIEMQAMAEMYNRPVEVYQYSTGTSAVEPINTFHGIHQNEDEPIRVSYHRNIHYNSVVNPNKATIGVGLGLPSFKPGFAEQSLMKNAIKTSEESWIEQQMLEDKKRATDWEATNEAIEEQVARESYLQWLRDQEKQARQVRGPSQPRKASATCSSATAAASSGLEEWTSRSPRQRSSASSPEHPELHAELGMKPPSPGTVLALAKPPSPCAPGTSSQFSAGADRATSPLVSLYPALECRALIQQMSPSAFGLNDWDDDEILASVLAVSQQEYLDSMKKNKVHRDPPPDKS
UniProt Q8N6M0, sequence (Q8N6M0 whole entry): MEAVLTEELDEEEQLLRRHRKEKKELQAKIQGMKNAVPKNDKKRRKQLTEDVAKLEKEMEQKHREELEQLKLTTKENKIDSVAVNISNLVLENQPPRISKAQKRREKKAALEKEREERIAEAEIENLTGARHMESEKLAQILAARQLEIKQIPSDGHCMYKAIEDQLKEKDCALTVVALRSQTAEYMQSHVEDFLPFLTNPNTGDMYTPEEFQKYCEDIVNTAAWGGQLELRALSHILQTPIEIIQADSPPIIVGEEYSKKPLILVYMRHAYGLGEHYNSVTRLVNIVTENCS
UniProt Q53GS9, sequence (Q53GS9 whole entry): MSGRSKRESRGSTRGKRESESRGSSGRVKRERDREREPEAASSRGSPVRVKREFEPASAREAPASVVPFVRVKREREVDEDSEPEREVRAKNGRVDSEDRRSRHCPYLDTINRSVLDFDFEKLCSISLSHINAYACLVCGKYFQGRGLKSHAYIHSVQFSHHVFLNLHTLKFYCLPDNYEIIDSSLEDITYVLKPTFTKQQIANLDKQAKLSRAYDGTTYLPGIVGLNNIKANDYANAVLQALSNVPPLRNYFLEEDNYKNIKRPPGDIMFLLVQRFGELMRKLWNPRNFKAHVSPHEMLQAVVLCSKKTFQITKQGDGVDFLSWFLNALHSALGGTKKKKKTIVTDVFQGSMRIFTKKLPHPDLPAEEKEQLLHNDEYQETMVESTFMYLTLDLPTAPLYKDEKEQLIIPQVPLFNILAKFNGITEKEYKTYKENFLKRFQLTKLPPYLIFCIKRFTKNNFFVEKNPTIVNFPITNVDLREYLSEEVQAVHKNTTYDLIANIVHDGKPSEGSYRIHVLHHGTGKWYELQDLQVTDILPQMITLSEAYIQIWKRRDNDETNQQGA
UniProt O00487, sequence (O00487 whole entry): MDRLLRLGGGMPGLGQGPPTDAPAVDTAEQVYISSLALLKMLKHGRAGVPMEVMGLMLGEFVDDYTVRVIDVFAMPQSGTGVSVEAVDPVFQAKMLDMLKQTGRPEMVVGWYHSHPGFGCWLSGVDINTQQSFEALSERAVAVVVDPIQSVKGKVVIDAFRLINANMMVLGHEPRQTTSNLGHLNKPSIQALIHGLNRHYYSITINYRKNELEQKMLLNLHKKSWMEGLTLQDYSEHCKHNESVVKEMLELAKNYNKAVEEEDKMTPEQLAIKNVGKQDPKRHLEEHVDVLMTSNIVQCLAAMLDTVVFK
UniProt P62068, sequence (P62068 whole entry): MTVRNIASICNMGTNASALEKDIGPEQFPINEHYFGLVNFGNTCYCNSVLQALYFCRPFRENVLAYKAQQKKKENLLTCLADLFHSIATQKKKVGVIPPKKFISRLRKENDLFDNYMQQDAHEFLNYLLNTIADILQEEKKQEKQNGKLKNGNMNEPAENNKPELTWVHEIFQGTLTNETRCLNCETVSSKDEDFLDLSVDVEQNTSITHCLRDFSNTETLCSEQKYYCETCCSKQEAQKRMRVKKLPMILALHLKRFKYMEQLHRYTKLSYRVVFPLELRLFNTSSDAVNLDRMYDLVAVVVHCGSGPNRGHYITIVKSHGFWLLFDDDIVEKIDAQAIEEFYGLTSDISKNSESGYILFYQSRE
UniProt Q96FW1, sequence (Q96FW1 whole entry): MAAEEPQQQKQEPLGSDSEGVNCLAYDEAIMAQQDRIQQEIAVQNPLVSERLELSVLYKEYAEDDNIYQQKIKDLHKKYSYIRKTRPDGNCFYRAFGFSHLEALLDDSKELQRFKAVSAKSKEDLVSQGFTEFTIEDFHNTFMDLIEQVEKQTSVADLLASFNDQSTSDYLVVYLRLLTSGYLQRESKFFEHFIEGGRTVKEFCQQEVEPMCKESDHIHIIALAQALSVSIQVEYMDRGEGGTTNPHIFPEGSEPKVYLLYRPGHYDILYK
UniProt P15374, sequence (P15374 whole entry): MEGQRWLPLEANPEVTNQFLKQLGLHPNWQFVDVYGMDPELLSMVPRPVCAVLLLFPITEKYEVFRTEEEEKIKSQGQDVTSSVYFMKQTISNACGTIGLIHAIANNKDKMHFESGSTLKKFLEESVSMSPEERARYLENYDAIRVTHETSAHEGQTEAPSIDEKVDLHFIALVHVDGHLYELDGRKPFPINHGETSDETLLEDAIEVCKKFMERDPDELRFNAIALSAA

Target | log2 ratio of Biotin-Ahx-Ub-VS probe labelling
UniProt O00507 | -0.0912 (inactive)
VCPIP1 (UniProt Q96JH7) | -0.276 (inactive)
YOD1 (UniProt Q5VVQ6) | -0.0299 (inactive)
UniProt O00487 | -0.179 (inactive)
OTUD7B (UniProt Q6GQQ9) | -1.44 (active)
USP9X (UniProt Q93008) | -0.125 (inactive)
FAM105A (UniProt Q9NUU6) | -0.0106 (inactive)
USP16 (UniProt Q9Y5T5) | -0.253 (inactive)
OTUD4 (UniProt Q01804) | -0.457 (inactive)
USP24 (UniProt Q9UPU5) | -0.346 (inactive)
OTUD6B (UniProt Q8N6M0) | -0.29 (inactive)
UCHL1 (UniProt P09936) | -1.28 (active)
UniProt Q9P2H5 | -0.0753 (inactive)
USP47 (UniProt Q96K76) | -0.205 (inactive)
USP25 (UniProt Q9UHP3) | -0.502 (inactive)
COPS5 (UniProt Q92905) | -0.232 (inactive)
USP42 (UniProt Q9H9J4) | -0.0349 (inactive)
USP48 (UniProt Q86UV5) | 0.01 (inactive)
USP46 (UniProt P62068) | 0.045 (inactive)
OTUD5 (UniProt Q96G74) | -0.0756 (inactive)

Target | log2 ratio of Biotin-Ahx-Ub-VS probe labelling
EIF3F (UniProt O00303) | -0.0875 (inactive)
USP19 (UniProt O94966) | -0.198 (inactive)
UniProt Q8TE49 | -0.531 (inactive)
USP54 (UniProt Q70EL1) | -0.749 (inactive)
USP8 (UniProt P40818) | -0.0528 (inactive)
USP4 (UniProt Q13107) | -0.162 (inactive)
OTUB1 (UniProt Q96FW1) | 0.0718 (inactive)
ATXN3 (UniProt P54252) | 0.0786 (inactive)
PRPF8 (UniProt Q6P2Q9) | 0.0738 (inactive)
USP15 (UniProt Q9Y4E8) | -0.268 (inactive)
EIF3H (UniProt O15372) | -0.0951 (inactive)
UCHL3 (UniProt P15374) | 0.117 (inactive)
UniProt Q9UGI0 | -0.0131 (inactive)
USP36 (UniProt Q9P275) | -0.148 (inactive)
USP14 (UniProt P54578) | -0.411 (inactive)
USP22 (UniProt Q9UPT9) | -0.16 (inactive)
UniProt Q5T2D3 | -0.0205 (inactive)
UCHL5 (UniProt Q9Y5K5) | -0.00772 (inactive)
USP39 (UniProt Q53GS9) | -0.194 (inactive)
PSMD7 (UniProt P51665) | -0.0309 (inactive)

From the supplement of paper PMC11732987, “Enantioselective OTUD7B fragment discovery through chemoproteomics screening and high-throughput optimisation” (Communications Chemistry, 2025)
